{
  "source": "PubChem BioAssay AID686978",
  "about": "(National Center for Advancing Translational Sciences (NCATS), 2013)",
  "note": "Several values for one entry are separate records, joined by “and”; a condition that tells them apart may be missing. Equal entries are not always repeated. The whole screen tested about 420,000 compounds, of which about 64,000 (15%) were called active. Not shown: some 27% with an inconclusive outcome. Calls come from the whole dose curve; as a rule, active = well fitted inhibition curve with a large enough effect; inconclusive = small, poorly fitted or top-dose-only effect; inactive = flat fitted curve, though single readings scatter. Only a sample is shown. Where a call stands in place of a potency, no number is given. Potency is the fitted concentration of half-maximal effect.",
  "data": [
    {"assay": "qHTS for Inhibitors of human tyrosyl-DNA phosphodiesterase 1 (TDP1): qHTS in cells in absence of CPT; note: nearly all actives have a fitted effect of over 55% in size", "details": "DT40 Tdp1-/- hTDP1 cells, no CPT, ATP luminescence, 48 h; activity change, negative = growth inhibition: at 46.2 µM (top of the series)", "method_in_brief": "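DT40 Tdp1-/-;hTDP1 cells, no CPT (DMSO vehicle only), 400 cells/well; compounds pin-transferred; ≥48 hr, 37 °C; CellTiter-Glo 30 min RT dark, luminescence read.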", "values": [
      {"smiles": "O=C(N/N=C/c1ccco1)c1ccc(NC(=O)C2CC2)cc1", "Potency": "inactive"},
      {"smiles": "CCCCNCCS(=O)(=O)NCc1ccccc1", "Potency": "inactive"},
      {"smiles": "COc1ccccc1Nc1nc(N)nc(CSC(=S)N2CCOCC2)n1", "Potency": "inactive"},
      {"smiles": "N#Cc1c(-c2cccs2)nc(SCC(=O)c2ccc(Br)cc2)[nH]c1=O", "Potency": "inactive"},
      {"smiles": "O=C(O)c1ccc(/C=N/Nc2nc(N3CCCCC3)nc(N3CCCCC3)n2)cc1", "Potency": "inactive"},
      {"smiles": "CCN(C(=O)Cn1cc(S(=O)(=O)N2CCN(c3ccccc3F)CC2)c2ccccc2c1=O)c1ccc(C)c(C)c1", "Potency": "10.3 µM (active)"},
      {"smiles": "Cc1cc(C)n(-c2cc(Oc3ccccc3)ncn2)n1", "Potency": "inactive"},
      {"smiles": "O=C(O)c1ccc(-n2cccc2)cc1O", "Potency": "inactive"},
      {"smiles": "O=[N+]([O-])c1ccccc1S(=O)(=O)Nc1cccc2cccnc12", "Potency": "2 µM (active) and 2.59 µM (active)"},
      {"smiles": "O=S(=O)(NC1CC1)c1ccc(F)c(F)c1", "Potency": "inactive"},
      {"smiles": "O=C(CN1C(=O)c2ccc([N+](=O)[O-])cc2C1=O)Nc1nnc(C2CC2)s1", "Potency": "inactive"},
      {"smiles": "O=C(O)CN1CCN(C(c2ccccc2)c2ccccc2)CC1", "Potency": "inactive"},
      {"smiles": "CSc1nnc(NC(=O)c2nc(S(=O)(=O)Cc3ccc(C)cc3)ncc2Cl)s1", "Potency": "4.11 µM (active)"},
      {"smiles": "COc1ccc(C(CC(=O)Nc2ccc(C)cc2)NC(=O)C(F)(F)F)cc1", "note": "(stereo not given)", "Potency": "inactive"},
      {"smiles": "Cc1ccc(-c2nc3ccc(Cl)cn3c2Cc2ccccc2)cc1", "Potency": "20.6 µM (active)"},
      {"smiles": "CS(=O)(=O)N(CC(=O)N1CCOCC1)c1ccc2c3c(cccc13)CC2", "Potency": "inactive"},
      {"smiles": "Cc1ccc(N2NC(=O)/C(=C/C=C/c3ccco3)C2=O)cc1C", "Potency": "inactive"},
      {"smiles": "Cc1noc(/C=C/c2ccco2)c1S(=O)(=O)N1CCC(C(=O)Nc2ccc(Cl)cn2)CC1", "Potency": "18.4 µM (active)"},
      {"smiles": "COc1cccc(NC(=O)C2(C)CCN2Cc2ccccc2Cl)c1", "note": "(stereo not given)", "Potency": "25.9 µM (active)"},
      {"smiles": "CCCCN1C(=O)CCC(C(=O)O)C1c1ccc(OC)cc1", "note": "(stereo not given)", "Potency": "inactive"},
      {"smiles": "O=C(O)C1CCCN(S(=O)(=O)c2cccc3cccnc23)C1", "note": "(stereo not given)", "Potency": "inactive"},
      {"smiles": "CC(OC(=O)c1cc2ccccc2[nH]1)C(=O)N(C)c1ccccc1", "note": "(stereo not given)", "Potency": "inactive"},
      {"smiles": "CCCCNC(=O)Cn1nc(C)c(S(=O)(=O)N2CCOCC2)c1C", "Potency": "inactive"},
      {"smiles": "CCOC(=O)c1sc(=S)n(-c2cccc(OC)c2)c1N", "Potency": "11.2 µM (active)"},
      {"smiles": "CSc1nsc(SCC(=O)Nc2cc(C(=O)O)ccc2C)n1", "Potency": "inactive"},
      {"smiles": "Cn1nc(-c2ccccc2)c(CO)c1Sc1ccccc1", "Potency": "inactive"},
      {"smiles": "Cc1ccc(-c2cc(C(=O)NN)n[nH]2)o1", "Potency": "inactive"},
      {"smiles": "CCCCn1c(N)c(N(Cc2ccccc2OC)C(=O)COc2cc(C)ccc2Cl)c(=O)[nH]c1=O", "Potency": "inactive"},
      {"smiles": "CC(=O)c1ccccc1OCc1ccc(C(=O)c2ccccc2)cc1", "Potency": "16.4 µM (active)"},
      {"smiles": "CCOC(=O)c1cc2c(=O)n3ccccc3nc2n(CC(C)C)c1=NC(=O)c1c(-c2c(F)cccc2Cl)noc1C", "Potency": "5.8 µM (active)"},
      {"smiles": "Cc1n[nH]c(=O)n1-c1ccc(Oc2ccccc2)cc1", "Potency": "inactive"},
      {"smiles": "CCCC(O)(c1ccc(OC)cc1)C(CN(C)C)c1ccccc1", "note": "(stereo not given)", "Potency": "inactive"},
      {"smiles": "O=c1c2ccccc2nc(CSc2nnnn2-c2ccccc2)n1-c1ccccc1", "Potency": "inactive"},
      {"smiles": "Cc1ccc(Cn2c(CCCNC(=O)C3CCCCC3)nc3ccccc32)cc1", "Potency": "20.6 µM (active)"},
      {"smiles": "Cc1ccc(S(=O)(=O)N2CCCCC2)cc1NC(=O)CCNC(=O)c1ccccc1", "Potency": "inactive"},
      {"smiles": "CCCNC(=O)C1CCN(c2nc3ccc(C)cc3[nH]2)CC1", "Potency": "inactive"},
      {"smiles": "Cc1ccc(Nc2nc(N)nc(CN3CCN(Cc4ccccc4)CC3)n2)cc1Cl", "Potency": "16.4 µM (active)"},
      {"smiles": "CC(=O)c1ccc(NC(=O)C(C)NCc2ccc(Cl)cc2)cc1", "note": "(stereo not given)", "Potency": "inactive"},
      {"smiles": "O=C1NC[C@H](CCCCN2CCN(CCc3ccccc3)C(=O)C2=O)N(CC2CCCCC2)C1=O", "Potency": "inactive"},
      {"smiles": "CC(=O)c1sc(N)nc1C", "Potency": "inactive"},
      {"smiles": "Cn1nc([N+](=O)[O-])nc1Sc1ccc(C(C)(C)C)cc1", "Potency": "inactive"},
      {"smiles": "CN(Cc1cccc2ncccc12)C(=O)CC1C(=O)NCCN1Cc1ccc(F)cc1", "note": "(stereo not given)", "Potency": "inactive"},
      {"smiles": "CCCSc1nc2c(c(=O)[nH]c(=O)n2C)n1CCc1ccccc1", "Potency": "inactive"},
      {"smiles": "CCn1c(SCC(=O)Nc2cccc(F)c2)nnc1-c1cc2cc(Br)ccc2o1", "Potency": "inactive"},
      {"smiles": "CC1(C)OC2CC3C4CCC5=CC(=O)CCC5(C)C4(F)C(O)CC3(C)[C@]2(C(=O)CCl)O1", "note": "(stereo not given in full)", "Potency": "inactive"},
      {"smiles": "CCOc1ccccc1C1C(C(=O)OC)=CN(C)C=C1C(=O)OC", "Potency": "inactive"},
      {"smiles": "O=S(=O)(Cc1cc(Sc2ccccc2)nc(-c2ccccc2)n1)c1ccccc1", "Potency": "23.1 µM (active)"},
      {"smiles": "Cc1nn(C(=O)c2c(F)cccc2F)c(C)c1S(=O)(=O)N1CCOCC1", "Potency": "inactive"},
      {"smiles": "Nc1scc(-c2ccncc2)c1Cl", "Potency": "inactive"},
      {"smiles": "COc1cccc(C(C(=O)NC2CCCC2)N(C(=O)c2ccco2)c2cccc(C(C)=O)c2)c1OC", "note": "(stereo not given)", "Potency": "inactive"},
      {"smiles": "CC(NC(=O)COc1cccnc1[N+](=O)[O-])c1ccc(Cl)cc1Cl", "note": "(stereo not given)", "Potency": "inactive"},
      {"smiles": "CCOC(=O)c1ccccc1NC(=O)c1nn(-c2ccc(OC)c(Cl)c2)c(=O)c2c1c1ccccc1n2C", "Potency": "inactive"},
      {"smiles": "Cc1nc(SCc2ccc(F)cc2)c([N+](=O)[O-])[nH]1", "Potency": "inactive"},
      {"smiles": "COc1ccc(OC)c(NC(=O)c2cccc(S(=O)(=O)N3CCN(C(C)=O)CC3)c2)c1", "Potency": "inactive"},
      {"smiles": "CC1(C)CC(N2CCN(C(c3ccccc3)c3ccccc3)CC2)=CC(=[N+]2CCCCC2)C1", "Potency": "0.164 µM (active)"},
      {"smiles": "CCOC(=O)C1CCN(c2ncnc3c2c(-c2ccccc2)cn3-c2ccc(C)cc2)CC1", "Potency": "18.4 µM (active)"},
      {"smiles": "O=C(Nc1nncs1)c1cccc(S(=O)(=O)N2CCCCC2)c1", "Potency": "inactive"},
      {"smiles": "CCn1c(/C=C/c2ccc([N+](=O)[O-])o2)nc2ccccc2c1=O", "Potency": "2.59 µM (active)"},
      {"smiles": "COc1ccc(CN2CCCCC2C)cc1OC", "note": "(stereo not given)", "Potency": "inactive"},
      {"smiles": "COc1cc(C2C(C(=O)OCCC#N)=C(C)NC3=C2S(=O)(=O)c2ccccc23)cc(OC)c1OC", "note": "(stereo not given)", "Potency": "inactive"},
      {"smiles": "O=C(COC(=O)c1ccc(S(=O)(=O)N2CCc3ccccc3C2)cc1)NC(=O)NCc1ccco1", "Potency": "inactive"},
      {"smiles": "O=C(CCS(=O)(=O)c1ccccc1Cl)Nc1ccc(S(=O)(=O)Nc2ncccn2)cc1", "Potency": "inactive"},
      {"smiles": "CC1(C)CC(CNCCC(c2ccc(F)cc2)c2ccco2)CCO1", "note": "(stereo not given)", "Potency": "14.6 µM (active)"},
      {"smiles": "O=C(O)c1ccccc1-c1ccccc1C(=O)NCc1cccnc1", "Potency": "inactive"},
      {"smiles": "Cc1cc(-c2ccnc(-n3ncc(C(=O)NCCc4ccncc4)c3C)n2)c(C)s1", "Potency": "inactive"}
    ]}
  ]
}
